From PubChem BioAssay
The list is not random: actives were taken first. Their share in the collection is about 2.4%.
Pol iota inh = blocks human DNA polymerase iota activity | Q9UNA4 | Pol iota fluorescent replication assay, 10 min | Potency, µM (top dose mostly 115 µM), for the others: at the top dose activity, negative = inhibition, actives largely listed as inhibitors | 1% of 390,000 active | AID 588590
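Pol iota at 10 nM preincubated 15 min with compounds at room temperature; reaction started with fluorescent substrate, 50 nM final. Fluorescence read kinetically at 0 and 10 min; buffer-only wells as negative control.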
FEN1 inhibitor = human FEN1 inhibition; Recombinant FEN1 flap cleavage, fluorescence, 15 min; Potency, µM (highest dose often 114 µM), inactives show top-dose activity change, negative = inhibition, most hits filed as inhibitors; 0.35% of 390,000 active; note: % is set by controls: 0 for no effect and ±100 for the full control effect; nearly all actives have a fitted effect of over 65% in size
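FEN1 at 10 nM, compound pretreatment for 15 min (room temperature), 50 nM final substrate to initiate; endpoint reads at 0 and 15 min; DMSO-only plates used as vehicle background.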
POLB inh = inhibitors of human DNA polymerase beta | Pol beta primer extension/strand displacement, fluorescence kinetic | Potency, µM (series often up to 114 µM), without a hit: at the top dose activity change, negative = inhibition, actives largely listed as inhibitors | 1.3% of 340,000 active; note: % is set by controls: 0 for no effect and ±100 for the full control effect
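Values derive from four-parameter Hill fits of normalized kinetic data: reads at 0 and 10 min following addition of 50 nM substrate to 10 nM Pol beta preincubated 15 min with compound.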
Pol eta inh = blocks human DNA polymerase eta activity | Q9Y253 | Potency, µM (titrated, usually from 114 µM), inactives show at the top dose activity change, negative = inhibition, actives largely listed as inhibitors | recombinant Pol eta, fluorescent DNA replication assay | 1.2% of 390,000 active; note: % is set by controls: 0 for no effect and ±100 for the full control effect
Target sequence (Q9Y253 whole entry, looked up): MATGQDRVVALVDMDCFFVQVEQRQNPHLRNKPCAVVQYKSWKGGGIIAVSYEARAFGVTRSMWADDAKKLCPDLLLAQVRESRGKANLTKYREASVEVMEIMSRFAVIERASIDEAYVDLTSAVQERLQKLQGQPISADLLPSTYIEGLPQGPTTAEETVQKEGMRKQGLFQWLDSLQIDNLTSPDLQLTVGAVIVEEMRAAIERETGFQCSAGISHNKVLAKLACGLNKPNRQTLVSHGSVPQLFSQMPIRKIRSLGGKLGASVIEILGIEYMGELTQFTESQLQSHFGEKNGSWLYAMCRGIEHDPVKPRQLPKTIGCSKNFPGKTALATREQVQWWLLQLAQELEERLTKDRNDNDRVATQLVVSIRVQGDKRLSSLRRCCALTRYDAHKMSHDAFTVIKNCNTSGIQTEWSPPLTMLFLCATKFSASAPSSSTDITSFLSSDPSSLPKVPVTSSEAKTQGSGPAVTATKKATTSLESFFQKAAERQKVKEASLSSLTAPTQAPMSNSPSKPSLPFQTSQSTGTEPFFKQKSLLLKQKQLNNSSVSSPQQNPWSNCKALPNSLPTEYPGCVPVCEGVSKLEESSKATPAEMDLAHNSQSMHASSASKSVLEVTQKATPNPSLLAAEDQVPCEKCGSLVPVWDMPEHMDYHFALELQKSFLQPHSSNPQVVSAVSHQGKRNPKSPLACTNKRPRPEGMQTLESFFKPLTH
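Fluorescent replication assay: 50 nM final substrate added after a 15 min room-temperature compound preincubation with 10 nM enzyme. Signal taken at 0 min and again at 10 min.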
POLK inh = inhibitors of human DNA polymerase kappa; Q9UBT6; purified Pol kappa, fluorescent DNA synthesis assay, 10 min; Potency, µM (top dose mostly 107 µM), for the others: at the top dose activity, negative = inhibition, hits mostly inhibitors; 0.53% of 400,000 active; note: % is set by controls: 0 for no effect and ±100 for the full control effect
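Pol kappa 10 nM + cpd, 15 min RT; start w/ substrate 50 nM final; fluorescence kinetic read, 0 and 10 min. Neg ctrl: buffer, no enzyme.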
WRN inhibitor = WRN helicase (human) inhibition | AID 651768 | 0.46% of 360,000 active | Potency, µM (highest dose often 114 µM), for the others: top-dose activity change, negative = inhibition, actives largely listed as inhibitors | Q14191 | WRN helicase unwinding, fluorescent forked duplex, kinetic; note: % is set by controls: 0 for no effect and ±100 for the full control effect; nearly all actives have a fitted effect of over 55% in size
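WRN at 20 nM final was preincubated with compound for 15 min at room temperature; reaction started with 100 nM forked duplex oligonucleotide carrying fluorophore and quencher plus 2 mM ATP (final). Unwinding followed kinetically by red fluorescence (ex 525/em 598 nm).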
* hit, by the source's call; ? = inconclusive; nt = not tested or not shown; [ ] = remark or other dose. Calls come from the whole dose curve; as a rule, active = well fitted curve in the direction sought with a large enough effect; inconclusive = small, poorly fitted or top-dose-only effect, or another doubt; inactive = no such curve, though single readings can be large; an effect the other way counts as inactive or inconclusive. Potency is the fitted concentration of half-maximal effect.

SMILES	Pol iota inh	FEN1 inhibitor	POLB inh	Pol eta inh	POLK inh	WRN inhibitor
CC1(C)Cc2c(C#N)c(NCc3ccco3)nc(-c3ccco3)c2CO1	?	9%	?	14µM*	-45%	-24%[57.1 µM]
COCCCNc1cc(C)nc2ccccc12	20%	-3%	18%	-6%	2%	5%
CC1=C(C)C(=O)C(N2CCOCC2)=CC1=O	8%	0%	81%	3%	-20%	0%
CCOc1ccc(/C=C/c2ccc3ccccc3[n+]2C)cc1OCC	?	?	nt	nt	45µM*	nt
Nc1c(O)ccc2c1C(=O)c1ccccc1C2=O	?	50µM*	50µM*	?	79µM*	-33%
Cc1ccc(/C=C2\SC(=S)N(CC3CCCO3)C2=O)o1 (configuration not stated)	?	-20%	20µM*	?	?	-1%[11.6 µM]
Cc1ccc(-c2cc(C(=O)N/N=C/c3ccccc3O)n[nH]2)o1	23%	8%	-28%	-15%	-1%	-2%
COc1cccc(-c2nc(SCC(=O)Nc3nc(-c4ccccc4)c(C)s3)[nH]c(=O)c2C#N)c1	?	0%	?	79µM*	-9%	-34%
Cc1ccc(OCC(=O)Nc2nnc(SCc3cc(=O)c4ccccc4[nH]3)s2)cc1	-1%	-10%	0%	-3%	-7%[60.1 µM]	nt
CC(=O)N(C)c1ccc(N=Cc2c(O)ccc3ccccc23)cc1	71µM*	-4%	0%	-4%	-6%	-2%
CC(=O)Nc1cccc(C(=O)/C=C/c2ccco2)c1	?	1%	8%	?	-32%	-15%
COc1cccc2c(N/N=C/c3ccc(O)c(O)c3)cc(C)nc12	?	-13%	20µM*	-9%	-31%	-4%
c1ccc(-c2cc3c(-n4cccc4)ncnc3o2)cc1	79µM*	?	-11%	?	?	?
CCOc1ccc(/C=C/C2=Cc3c(sc(NC(=O)CSc4n[nH]c(N)n4)c3C#N)C(C)(C)C2)cc1	?	-8%	-1%	-7%	-23%	45µM*
O=C(Nc1cccc(C(=O)Nc2ccc(S(=O)(=O)O)c3cc(S(=O)(=O)O)cc(S(=O)(=O)O)c23)c1)Nc1cccc(C(=O)Nc2ccc(S(=O)(=O)O)c3cc(S(=O)(=O)O)cc(S(=O)(=O)O)c23)c1	10µM*	1µM*	2.4µM*	1.8µM*	1.9µM*	nt
C#CCOCCOCCOCCNc1nc(N2CCN(C(=O)Cn3cc(CCCN=C(N)N)nn3)CC2)nc(N2CCN(C(=O)[C@H]([C@@H](C)CC)n3cc(CCC(=O)O)nn3)CC2)n1	89µM*	2%	-1%	3%	1%	12%
CCn1c(C)c(C)c2cc(C(=O)NCCCN3CCCCCC3)ccc21	89µM*	7%	5%	-6%	-12%	-1%[11.6 µM]
CC[n+]1c(/C=C/c2ccc(N(C)C)cc2)ccc2ccccc21	-23%	50µM*	28µM*	?	-36%	?
O=C(NNC(=O)C1COc2ccccc2O1)c1ccccc1O (configuration not stated)	1%	2%	nt	-19%	-3%	2%
COc1cccc(C(=O)c2cn(CC(=O)NCc3ccco3)c3nc(C)ccc3c2=O)c1	22µM*	8%	?	40µM*	89µM*	?
O=C(COc1ncnc2ccccc12)N1CCN(C(=O)c2ccco2)CC1	7%	1%	-1%	-13%	-3%	11%
COc1ccc(/C=c2\sc3nc(=O)c(C)nn3c2=O)c(OC)c1	1%	17%	-8%	15%	-12%	1%
O=S(=O)(NCC(c1ccco1)N1CCOCC1)c1ccc(F)cc1 (configuration not stated)	-12%	-13%	3%	-1%	-10%[60.1 µM]	nt
Cc1ccc(C)n1-c1ccc(-c2ccn[nH]2)cc1	86%	-3%	22µM*	-12%	0%	-11%
O=C(C1Cc2ccccc2CN1S(=O)(=O)c1ccc(F)cc1)N1CCOCC1 (configuration not stated)	21%	11%	10%	-2%	-3%	4%
SMILES	Pol iota inh	FEN1 inhibitor	POLB inh	Pol eta inh	POLK inh	WRN inhibitor
COc1ccccc1C1C2=C(N=c3s/c(=C/c4cccc(OCC(=O)O)c4)c(=O)n31)c1ccccc1CC2 (configuration not stated)	?	-21%	50µM*	40µM*	-31%	-32%
O=C(Cc1ccccc1)NNC(=O)c1ccc(NC(=O)c2ccccc2)cc1	?	-2%	20µM*	-15%	-13%	-11%
O=C1NC(=S)N/C1=C/c1ccc(-c2c(Br)cc([N+](=O)[O-])cc2Br)o1	nt	nt	8.9µM*	nt	nt	nt
Cc1ccc(CSC2=Nc3ccccc3C3=NC(CC(=O)NCc4ccco4)C(=O)N23)cc1 (configuration not stated)	?	-13%	25µM*	?	?	-20%
CC1CCCCC12NC(=O)N(Cc1cc(=O)n3ccsc3n1)C2=O (configuration not stated)	79µM*	-14%	?	-4%	-13%	-9%
O=C(Cc1ccc(F)cc1)NC1CC(=O)N(c2ccc3c(c2)OCCO3)C1 (configuration not stated)	3%	-6%	-2%	-11%	-6%[60.1 µM]	nt
Cc1ccc(NC(=S)N/N=C/c2ccc([N+](=O)[O-])s2)cc1	9%	-17%	-9%	-19%	-6%	-12%
Cc1ccc(-n2c(=O)c3c4c(sc3n(Cc3cc(=O)n5cc(Cl)ccc5n3)c2=O)CCC4)cc1C	-10%	-6%	5%	0%	-15%	nt
O=C(Nc1ccncc1)Nc1cccc(Cl)c1	5%	15%	24%	10%	5%	5%
O=C(Cc1ccccc1Cl)NC1(O)C(=O)c2ccccc2C1=O	5µM*	-14%	4%	?	-4%	1%[11.6 µM]
O=c1ccsn1Cc1ccccc1	25µM*	56µM*	4%	-14%	0%	50µM*
O=C(NCCc1ccccc1)C1CC(=O)N(C2CCCCCC2)C1 (configuration not stated)	79µM*	-15%	-7%	5%	0%	-4%
CCS(=O)(=O)N1Cc2ccccc2CC1C(=O)N1CCN(c2ccccc2)CC1 (configuration not stated)	?	-16%	35µM*	16µM*	?	?
Cc1nc(NC2=NCN(CCCN3CCOCC3)CN2)nc2c(C)cccc12	?	40µM*	-27%	-2%	-12%	86%
O=C(COC(=O)c1ccccc1Cl)NCc1ccco1	?	-26%	nt	?	-40%	?
CC(=O)Nc1ccc(N=Cc2c(O)c3ccccc3oc2=O)cc1	-31%	-12%	3%	8%	2%	2%
COc1ccc(/C=N\NC(=O)c2cc3c(ccc4ccccc43)o2)cc1O	28µM*	?	-20%	50µM*	-18%	-13%[11.6 µM]
Cc1cc2nc(-c3ccc(SCC(=O)Nc4ccc5c(c4)OCCO5)nc3)[nH]c2cc1C	?	-12%	?	-18%	-23%	-22%
C[C@@H]1CN([C@H](C)CO)S(=O)(=O)c2ccc(-c3ccc(C(=O)N(C)C)cc3)cc2O[C@H]1CN(C)C(=O)Cc1ccccn1	nt	nt	nt	-12%	nt	4%
COc1ccccc1NC(C)=O	?	5%	-5%	0%	2%	2%
